# ClpP mod: qHTS Assay for Activators of ClpP; ATP-dependent Clp protease proteolytic subunit (Bacillus subtilis (strain 168)), P80244; purified B. subtilis ClpP, FRET peptide cleavage, 20 min; Potency, µM (series often up to 57.5 µM), for the others: top-dose activity change, negative = active; 340,000 compounds, 1.9% hits; active = well fitted falling curve with a large enough effect; inconclusive = small, poorly fitted or top-dose-only effect; inactive = no such curve, though single readings can be large or run the other way; also: the source files actives as falling curves though it sought activators and does not explain the sign; nearly all actives have a fitted effect of over 65% in size
#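 ClpP 10 microg/mL final, pH 8 Tris/KCl buffer with BSA, glycerol, Tween-20; compound pinned in; FRET-FV substrate; RT 20 min; Ex320/Em430; ΔFRET vs ADEP 5.8 microM, DMSO, no enzyme.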
# HEK293 tox: qHTS of GLP-1 Receptor Inverse Agonists: Cytotox Screen; HEK293 cAMP-luciferase reporter cells, luminescence, 24 h; Potency, µM (series often up to 38.3 µM), without a hit: at the highest dose activity change, negative = inhibition, hits mostly inhibitors; 410,000 compounds, 0.13% hits;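 also: loss of luciferase light is scored as toxicity; % is scaled to controls: 0 for no effect and ±100 for the full control effect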
#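 MLSMR compounds, 24 hr on cells at 37 deg C/5% CO2; luminescence after luciferase reagent (12 min RT). Inhibition counted as the undesired cytotoxic outcome.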
# GLP-1R inv ag: qHTS of GLP-1 Receptor Inverse Agonists (Inhibition Mode) | HEK293 GLP-1R CRE-luciferase, luminescence, 24 h; GLP-1R form is constitutively active | Potency, µM (doses to about 38.3 µM), for inactives: top-dose activity change, negative = inhibition, hits mostly inhibitors | 410,000 compounds, 1.6% hits | AID 624417, 2012; also: % is scaled to controls: 0 for no effect and ±100 for the full control effect; nearly all actives have a fitted effect of over 55% in size
#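 Seeding at 200 cells/uL, 12 h culture, 24 hr compound treatment, then luciferase reagent and a luminescence read; cells are HEK293 stably expressing a constitutively active GLP-1R plus cAMP-responsive luciferase.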
# GLP-1R agonist: qHTS of GLP-1 Receptor Agonists; 380,000 compounds, 0.007% hits; Potency, µM (series often up to 45.6 µM), inactives show at the top dose activation, usual class: activators; HEK293 GLP-1R CRE-luciferase, luminescence, 4-6 h; cells express a hypersensitive GLP-1R form; Glucagon-like peptide 1 receptor (Homo sapiens), P43220; AID 624172, 2012; also: % of control where 0% means no effect
# * hit, by the source's call; i = inactive; ? = inconclusive; . = no result given; [ ] = another dose, or the depositor's remark. Most compounds without a hit are left out; they make up all but 3.2% or so of the library. Unless noted, calls follow the shape of the dose curve; as a rule, active = well fitted curve in the direction sought with a large enough effect; inconclusive = small, poorly fitted or top-dose-only effect, or another doubt; inactive = no such curve, though single readings can be large; an effect the other way counts as inactive or inconclusive. Potency is read from the fitted curve at half-maximal effect.
SMILES,ClpP mod,HEK293 tox,GLP-1R inv ag,GLP-1R agonist
Cc1cc(C)c(S(=O)(=O)Nc2cc(Cl)c3oc4c(c3c2)C(=O)CCC4)cc1C,-1.1%,12.4%,2.0%,.
Nc1ncnc2c1c(-c1ccc(Oc3ccccc3)cc1)cn2C1CCCC1,28.2µM*,?,?,24.3%
CCCCOC(=O)c1ccc(NC2=NS(=O)(=O)c3ccccc32)cc1,-8.7%,4.3%,-12.6%,-1.3%
CN(c1ccc(C(=O)NCCc2ccccc2)cc1)S(C)(=O)=O,-0.4%,5.0%,-2.0%,-21.1%
CCc1ccc(S(=O)(=O)c2cn(C)c3cc(N4CCN(CC)CC4)c(F)cc3c2=O)cc1,11.2µM*,0.3%,11.4%,.
CCOC(=O)c1cccc(NC(=O)CC2C(=O)N(c3ccc(Cl)cc3)C(=O)N2C2CCCC2)c1 (centres undefined),-3.4%,-29.5%,12.6µM*,.
Cc1ccccc1CS(=O)(=O)c1nnc([C@H](Cc2ccccc2)NC(=O)OC(C)(C)C)o1,1.2%,?,10µM*,-17.1%
Cn1c2c(c(=O)n3ncnc13)CCCC2,22.4µM*,-4.3%,1.9%,-10.1%
CCCC(=O)OCC(=O)NCc1ccc(Cl)cc1,.,-15.6%,-1.6%,1.4%
CCOC(=O)Cn1c(=N)n(CCOc2ccc(F)cc2)c2ccccc21,3.98µM*,2.3%,19.3%,8.3%
COc1ccc(CCNS(=O)(=O)c2ccc(F)c(C(=O)Nc3ccc(Cl)cc3)c2)cc1OC,-3.8%,-9.9%,?,.
CN(C)c1ccc(N=NS(=O)(=O)O)cc1,.,.,.,-2.2%[96 µM]
COc1ccccc1CNC(=O)c1cnn2c(C)c(Cc3ccc(F)cc3)c(C)nc12,?,8.9%,-18.0%,.
COc1ccccc1CN1CCC(CNC(=O)c2cnn(-c3ccc(Cl)cc3)c2C2CCN(C(=O)OC(C)(C)C)CC2)CC1,1.1%,?,?,.
Cc1ccc(-c2c(CN3CCN(c4cccc(C(F)(F)F)c4)CC3)csc2C)cc1,-14.8%,-3.2%,2.5%,.
COc1ccc(/C=C2/CSC/C(=C/c3ccc(OC)c(OC)c3)C2=O)cc1OC,0.5%,-34.9%,5.01µM*,8.9%
CCN(CC)S(=O)(=O)c1ccc2nnn(OCC(=O)Nc3cccc(C#N)c3)c2c1,1.0%,-28.6%,-0.4%,10.5%
CCCCOn1c(C)c(C(=O)OCC)c2c3nonc3ccc21,17.8µM*,5.1%,-4.2%,-2.7%
Cc1cccc(OCCNC(=O)c2ccc(Oc3ccc(C(F)(F)F)cc3[N+](=O)[O-])cc2)c1,-0.2%,-8.0%,?,-0.4%
NCC1O[C@@H](O[C@@H]2C(O)[C@H](O[C@H]3OC(CO)C(O)C(N)C3O)[C@@H](N)C[C@H]2N)C(N)C(O)C1O (some centres undefined),.,.,.,2.2%
CCOC(=O)[C@]12CCCC=C1N(CCc1ccc(OC)c(OC)c1)C(=O)[C@H](CC(=O)NCc1ccccc1)C2,0.6%,-0.5%,-15.9%,.
Cc1nnc(N2C(=O)c3cccc4cccc(c34)C2=O)s1,28.2µM*,4.7%,11.5%,2.7%
CC(C)[C@H](CO)N(Cc1cccc(F)c1)c1nc(Nc2cccc(Cl)c2)c2ncn(C(C)C)c2n1,?,17.5%,3.98µM*,1.9%
O=C1CC2(CCN(C(=O)c3ccccc3Br)CC2)Oc2ccccc21,28.2µM*,22.9%,?,-1.1%
O=C(Nc1ccc(F)cc1F)c1cc2n(n1)C(C(F)(F)F)C1CCCCC1N2 (centres undefined),28.2µM*,11.2%,?,-9.2%
SMILES,ClpP mod,HEK293 tox,GLP-1R inv ag,GLP-1R agonist
O=C(NCc1ccc2c(c1)OCO2)c1ccc2c(c1)N(Cc1ccccc1F)C(=O)c1ccccc1S2,-0.7%,6.3%,-17.2%,.
CN(C)/C=C/C(=O)c1ccc(N2CCN(c3ncc(C(F)(F)F)cc3Cl)CC2)cc1,-14.8%,-23.4%,?,-1.2%
CCc1cc2c(NCCC(=O)O)nc(C)nc2s1,28.2µM*,-2.3%,-12.9%,-11.6%
Cc1c(NC(=O)Nc2cccc(C(F)(F)F)c2)sc2nc3n(c(=O)c12)CCC(C)CC3 (centres undefined),-1.2%,-13.9%,-9.8%,.
COc1ccc(C)cc1NS(=O)(=O)c1ccc(NC(=O)CN(c2cc([N+](=O)[O-])ccc2C)S(C)(=O)=O)cc1,-2.3%,-9.2%,1.78µM*,-10.6%
CC1(C(=O)OCC(=O)N2c3ccccc3Sc3ccccc32)CC1(Cl)Cl (centres undefined),-4.6%,15.8%,11.2µM*,5.0%
Cc1cc(NC(=O)c2ccccc2Cl)n(C(C)(C)C)n1,15.8µM*,-6.0%,0.0%,2.8%
CCCc1nc(-c2cc3ccc(C)cc3[nH]c2=O)no1,28.2µM*,-8.8%,9.2%,16.4%
CCC1CCCCN1CCCNC(=O)C1CCN(Cc2nc(-c3ccc(Cl)cc3)oc2C)CC1 (centres undefined),-8.3%,5.01µM*,12.6µM*,-6.7%
FC(F)(F)c1cc(C(F)(F)F)c2ccc(N3CCN(c4ccc(Cl)cc4)CC3)nc2n1,1.6%,-36.4%,7.8%,8.1%
CCn1c(SCC(=O)N2CCC(C)CC2)nnc1-c1ccccc1O,0.8%,-8.7%,1.0%,.
Cc1ccccc1CC1CCN(CCCNC(=O)Nc2ccccc2)CC1,1.1%,-2.3%,10µM*,-3.2%
CCOC(=O)C1CCN(C(=O)c2ccc(-n3ccc4ccccc43)s2)CC1,?,1.2%,12.3%,.
Cc1c(Br)c(C(F)(F)F)nn1CC(=O)NCc1ccco1,.,0.4%,-27.8%,-0.8%
O=C(COc1ccc2c3c(c(=O)oc2c1)CCC3)NCc1cccnc1,3.9%,5.5%,20.7%,11.7%
CCCCCCCCCC[n+]1ccc(/C=C/c2c(C)[nH]c3ccccc23)cc1,-0.1%,.,.,.
C/C1=C2N=C(/C=C3N=C(/C(C)=C4\[N-][C@@H]([C@H](CC(N)=O)[C@]4(C)CCC(=O)NC[C@@H](C)OP(=O)([O-])O[C@@H]4[C@@H](O)[C@H](n5cnc6cc(C)c(C)cc65)O[C@@H]4CO)[C@@]4(C)N=C1[C@H](CCC(N)=O)[C@@]4(C)CC(N)=O)[C@H](CCC(N)=O)C\3(C)C)[C@@H](CCC(N)=O)[C@@]/2(C)CC(N)=O.[CH3-].[Co+3],.,.,.,-12.0%
NC(Cc1ccc(Cl)cc1)c1csc(Nc2cc(NCCCO)ncn2)n1 (centres undefined),1.7%,-27.0%,?,-0.7%
CC(NC(=O)NC1CCCCC1)c1ccc2c(c1)OCO2 (centres undefined),-1.6%,-2.7%,?,4.1%
Cc1ccc(S(=O)(=O)c2cn(Cc3ccccc3)c3cc(N4CCOCC4)c(F)cc3c2=O)cc1,28.2µM*,-1.3%,13.0%,.
N#CC(c1ccc(Cl)cc1)c1ccc2c(C(F)(F)F)cc(C(F)(F)F)nc2n1 (centres undefined),-1.9%,7.94µM*,7.08µM*,0.2%
O=C(CCc1cn(Cc2ccccc2Cl)c2ccccc12)NC1CCCCC1,-3.5%,-18.8%,10µM*,.
CC(=O)N1CCCc2ccc(NC(=O)c3ccc(OC(C)C)cc3)cc21,-1.4%,1.0%,29.1%,.
O=C(Nc1ccc2c(c1)OCCO2)C(C1CC1)n1c(=O)c(-c2cc3ccccc3[nH]2)nc2ccccc21 (centres undefined),15.0%,i,11.2µM*,.
COc1cc(CNC2CCCC2)cc(Cl)c1OCc1ccccc1F,1.2%,?,3.55µM*,-0.1%
CCOc1ccc(-c2cc(NC(=O)c3ccccc3)c(C(=O)OC)s2)cc1,35.5µM*,-3.3%,7.8%,.
